ALDH1A1 block – ALDH1A1 (human) enzyme inhibition | P00352 | Purified ALDH1A1, NADH fluorescence, propionaldehyde substrate | Potency, µM (series often up to 75.3 µM), hits mostly inhibitors | hit rate 7.3% among 220,000; active means well fitted inhibition curve with a large enough effect, not every such curve was filed as active; inconclusive means small, poorly fitted or top-dose-only effect, or another doubt; inactive means no such curve, though single readings can be large or run the other way
Tau FP inhib – blocks human tau fibril formation measured by polarization | K18 P301L tau heparin fibrillization, Alexa594 FP, 6 h | hit rate 0.39% among 280,000 | P10636 | Potency, µM (doses to about 57.7 µM), hits mostly inhibitors; further: nearly all actives have a fitted effect of over 55% in size
Target sequence (P10636 561-689 P618L limits assumed): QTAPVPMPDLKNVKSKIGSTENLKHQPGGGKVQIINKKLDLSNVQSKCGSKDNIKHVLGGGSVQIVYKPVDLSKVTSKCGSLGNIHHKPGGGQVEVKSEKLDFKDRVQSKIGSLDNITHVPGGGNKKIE
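FP of Alexa 594-tau after heparin (20 uM) induction. Substrate: human K18 P301L, 15 uM unlabeled, 0.24 uM labeled. Buffer 100 mM sodium acetate pH 7. 6 hr, 37 C.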
Tau fluor counter – counter-screen for tau fibril formation inhibitors; tau K18 P301L Alexa594 fluorescence, heparin fibrillization; Potency, µM (highest dose often 57.7 µM); hit rate 0.93% among 280,000; AID 1463; further: nearly all actives have a fitted effect of over 55% in size
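Human K18 P301L tau (15 uM unlabeled plus 0.24 uM Alexa 594-labeled, final) in 100 mM sodium acetate pH 7 was mixed with compound and 20 uM heparin and incubated 6 hr at 37 C.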
HPGD inh – blocks human HPGD enzyme activity | purified HPGD, NADH fluorescence kinetic, PGE2 substrate | Potency, µM, usual class: inhibitors | hit rate 4.3% among 150,000 | AID 894; active means well fitted inhibition curve with a large enough effect, not every such curve was filed as active; inconclusive means small, poorly fitted or top-dose-only effect, or another doubt; inactive means no such curve, though single readings can be large or run the other way
Target sequence (P15428 whole entry, looked up): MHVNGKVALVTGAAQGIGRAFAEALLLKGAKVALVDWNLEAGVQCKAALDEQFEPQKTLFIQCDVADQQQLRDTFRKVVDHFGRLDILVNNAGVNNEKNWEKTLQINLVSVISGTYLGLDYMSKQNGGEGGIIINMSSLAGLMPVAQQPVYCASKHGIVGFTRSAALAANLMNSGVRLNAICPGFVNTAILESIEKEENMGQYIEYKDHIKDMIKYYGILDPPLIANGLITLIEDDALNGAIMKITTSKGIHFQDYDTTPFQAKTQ
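NADH formation kinetics: reaction with 30 uM PGE2 and 1 mM NAD+ (final), 20 nM enzyme, Tris-HCl pH 8 with Tween 20, after 15 min compound preincubation at room temperature. Fluorescence change, last versus first of five reads.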
KDM4E inh – inhibitors of human JMJD2E histone demethylase; Potency, µM (titrated, usually from 57.1 µM), most hits filed as inhibitors; JMJD2E catalytic domain, FDH-coupled NADH fluorescence (FDH is formaldehyde dehydrogenase); AID 2147; hit rate 1.6% among 230,000; active means well fitted inhibition curve with a large enough effect, not every such curve was filed as active; inconclusive means small, poorly fitted or top-dose-only effect, or another doubt; inactive means no such curve, though single readings can be large or run the other way; further: nearly all actives have a fitted effect of over 50% in size
Tau ThT inhib – blocks human tau fibril formation measured by thioflavin T | recombinant tau K18 P301L (four-repeat tau fragment), heparin-induced fibrillization, ThT fluorescence | Potency, µM (titrated, usually from 57.4 µM), usual class: inhibitors | hit rate 2.1% among 270,000; further: nearly all actives have a fitted effect of over 55% in size
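In this qHTS, human K18 P301L tau is incubated with compound and heparin for 6 hr at 37 C, and Thioflavin T fluorescence then reports fibril load.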
Numbers stand for hits; n = inactive; u = inconclusive; x = no result shown; [ ] = another dose, or the depositor's remark. Compounds with a hit are over-represented: about 9.9% of the library has one in this group of screens. Unless noted, the call rests on the fitted dose curve; in most records, active means well fitted curve in the direction sought with a large enough effect; inconclusive means small, poorly fitted or top-dose-only effect, or another doubt; inactive means no such curve, though single readings can be large; an effect the other way counts as inactive or inconclusive.

SMILES | ALDH1A1 block | Tau FP inhib | Tau fluor counter | HPGD inh | KDM4E inh | Tau ThT inhib
Cc1cccc(/N=C/c2sc3ccccc3c2O)n1 | n | u | 25.1µM[fluorescent] | x | u | 5.62µM
Cc1cccc(N2C(=O)/C(=C/c3cccnc3)SC2=S)c1 | x | n | n | x | n | u
CCOC(=O)c1cnc2ccc(C)cc2c1Nc1ccc(OCc2ccccc2Cl)cc1 | x | n | n | x | x | n
CN(c1ccccc1)c1ccc(/C=C(\CCC(=O)O)c2nc3ccccc3s2)cc1[N+](=O)[O-] | 13µM | n | u | 25µM | n | 14µM
C/C(=N\Nc1nc2ccccc2[nH]1)c1cc2ccccc2o1 | n | u | u | n | n | 14µM
COc1ccc(C(=O)N2CC3(CC(c4ccc(Cl)cc4)=NO3)C[C@H]2C(=O)NCC(N)=O)cc1 (stereo not given in full) | n | n | n | n | n | n
O=[N+]([O-])c1ccccc1/C=N\N1CCN(c2ccccc2)CC1 | n | n | u | x | n | 11.2µM
COc1cc(/C=C2\SC(=S)N(C(C(=O)O)c3ccccc3)C2=O)ccc1O (stereo not given) | x | n | n | x | n | 7.08µM
COCC(=O)N1CCC2(CC1)CN(C(=O)Nc1cccc(C#N)c1)C2 | n | x | x | n | x | x
Cc1sc2ncnc(SCC(=O)N3CCCC3=O)c2c1C | 0.1µM | n | n | 25.1µM | n | n
COc1cccc(CS(=O)(=O)c2nnnn2-c2ccc(F)cc2Br)c1 | u | n | n | n | n | n
O=C(CN(Cc1ccccc1)C1=NCCS1)c1ccccc1 | n | n | n | n | n | n
Nc1nonc1-n1nnc(C(=O)c2ccccc2)c1-c1ccccc1 | 2.8µM | u | n | n | n | n
Cc1cc(C)n(-c2nnc(N3CCN(c4ccc(F)cc4)CC3)nn2)n1 | n | n | n | x | n | 12.6µM
Cc1csc(N)n1 | n | n | n | n | n | n
CCCC[n+]1ccn(C2=C([O-])c3ccccc3C(=O)/C2=N\S(=O)(=O)c2ccccc2)c1 | u | n | n | n | n | u
O=C(NC(=S)N1CCCc2ccccc21)c1ccc([N+](=O)[O-])cc1 | 11µM | n | n | n | n | u
COc1ccc2c3c(cccc13)N(C)N=C2C | n | u | u | n | n | 7.1µM
COc1cc(C=O)ccc1OCCOCCOc1c(C)cc(Cl)cc1Cl | u | n | n | u | n | u
CC(NS(=O)(=O)c1ccc(Br)cc1)C(=O)NCCc1ccccc1 (stereo not given) | n | u | n | x | n | n
CCC1OC(=O)C[C@H](O)C(C)[C@@H](O[C@@H]2OC(C)C(O)C(N(C)C)C2O)C(CCN2CC(C)CC(C)C2)CC(C)C(=O)/C=C/C(C)=C\[C@@H]1COC1OC(C)C(O)C(OC)C1OC (stereo not given in full) | n | n | n | n | u | n
c1ccc(Cn2nnnc2C(c2ccccc2)N2CCN(c3nc4ccccc4s3)CC2)cc1 (stereo not given) | 11µM | n | n | n | n | n
COc1ccccc1C(=O)NN1C(=O)/C(=C/c2cccn2C)SC1=S | x | n | u | x | n | u
Cc1ccccc1NC(=O)N1CCN(C(=O)c2ccco2)CC1 | n | n | n | x | n | n
COc1cccc(N2CCN(C(=O)c3ccc(CSc4nc5ccncc5[nH]4)cc3)CC2)c1 | 22µM | n | n | n | n | n
SMILES | ALDH1A1 block | Tau FP inhib | Tau fluor counter | HPGD inh | KDM4E inh | Tau ThT inhib
C[C@H](CC(=O)O)C(C(=O)O)C(=O)O | n[13.5 µM] | x | x | n | x | x
Cc1ccc2nc(SCC(=O)NCc3cccs3)[nH]c2c1 | n | n | n | x | n | n
O=C(NCC1CCCO1)c1cc(C(=O)C2CCCCC2)c[nH]1 (stereo not given) | n | n | n | x | n | n
CCOC(=O)c1c(NC(=O)Cc2cccs2)sc(C(=O)N2CCCCC2)c1C | 2.51µM | n | n | 7.08µM | n | n
CCn1c(SCC(=O)N/N=C/C=C/c2ccco2)nnc1-c1ccc(OC)cc1 | n | n | n | 31.6µM | n | n
O=C(Cn1c(=O)n(CCc2ccccc2)c(=O)c2c3c(sc21)CCCC3)Nc1ccc(F)c(F)c1 | x | u | n | x | x | n
O=C(COC(=O)CNC(=O)c1ccc2c(c1)OCO2)Nc1ncc(Cl)cc1Cl | n | n | n | x | u | n
